Laboratory results reported in PubChem BioAssay (Tox21).
“And” between values parts separate entries of the source, which are not always exact repeats. Identical values can stand only once. The source made the active and inactive calls. Entries that show only a call come without a potency. Calls come from the whole dose curve. Starred links: 1 amine or outer side, 2 acyl side, 3 side chain; linkers in the order of their positions; H or OH if unused. Positions of bridges follow the written chain, without caps; N, C: chain ends. Non-standard residues stand in square brackets, D forms with d. Residues, ends and D or L forms follow the SMILES beside them. Chains are numbered I, II in the order given. Actinocin(9to1) = Cc1c2oc3c(C)ccc(C(=O)[*:1])c3nc-2c(C(=O)[*:2])c(N)c1=O; NMeV = CN[C@H](C(=O)O)C(C)C; Sar = CNCC(=O)O

The compounds below were run against Thyrotropin-releasing hormone receptor (Homo sapiens) (UniProt P34981) (assay: qHTS assay to identify small molecule agonists of the thyrotropin-releasing hormone receptor (TRHR) signaling pathway (AID 1346891;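 for activation: HEK293 cells expressing TRHR with calcium dye readout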)). Settings: TRHR-HEK293 calcium fluorescence, agonist mode; series mostly up to 57.6 µM; activation: at the top concentration.
From the text: National Center for Advancing Translational Sciences [NCATS] NIH Chemical Genomics Center [NCGC] U.S. Environmental Protection Agency [EPA] National Institutes of Environmental Health Sciences [NIEHS] National Toxicology Program [NTP] Assay overview: Thyrotropin-releasing hormone (TRH) receptor (TRHR) is a G-protein-coupled receptor which binds the tripeptide thyrotropin releasing hormone. TRHR is found in the brain and, when bound by TRH, acts (through phospholipase C) to increase intracellular inositol trisphosphate. It plays a crucial role in the anterior pituitary where it controls the synthesis and secretion of thyroid stimulating hormone and prolactin. The TRHR-Hek293 assay is a cell-based assay, and it has the potential to screen G protein-coupled receptors. A compound/drug can either activate (agonist) or suppress (antagonist) GPCRs that can be monitored by levels of intracellular calcium. Using this assay, the Tox21 10K compound library was screened to identify potential TRHR agonists.
Assay Protocol Summary: The TRHR-Hek293 cells were dispensed at 1500cells/4uL/well in 1536-well black-clear bottom plates using a Multidrop dispenser. After the assay plates were incubated at a 37 C/5% CO2 incubator for 18 hours, 4 uL of Dye-Loading Solution was added to each well. The plates were incubated at 37 C for 2 hours. For agonist mode, 23 nL of compounds dissolved in DMSO, positive controls or DMSO only was transferred to the assay plate by a pin tool. The fluorescence intensity in the plates was measured using FDSS 7000EX kinetic plate reader for 3 min at 1 sec intervals. Each test compound was measured at 15 concentrations and in triplicates.
Potency is the fitted concentration of half-maximal effect.

Sequence of Thyrotropin-releasing hormone receptor (Homo sapiens) (P34981 whole entry, looked up): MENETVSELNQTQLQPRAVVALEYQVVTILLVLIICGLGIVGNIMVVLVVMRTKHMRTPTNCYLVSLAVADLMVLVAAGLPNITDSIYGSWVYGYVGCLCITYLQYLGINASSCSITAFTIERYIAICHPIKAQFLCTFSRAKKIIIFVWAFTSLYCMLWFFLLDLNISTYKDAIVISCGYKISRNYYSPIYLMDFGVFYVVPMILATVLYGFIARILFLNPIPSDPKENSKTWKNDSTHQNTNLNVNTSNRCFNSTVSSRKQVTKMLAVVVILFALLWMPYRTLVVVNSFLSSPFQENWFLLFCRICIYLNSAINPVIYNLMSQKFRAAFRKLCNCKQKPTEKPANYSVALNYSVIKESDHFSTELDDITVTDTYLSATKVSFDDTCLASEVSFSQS

Row | Structure (SMILES) | Potency | activation
1 | C=C(C)C(=O)O | inactive | –
2 | CC1COc2c(N3CCN(C)CC3)c(F)cc3c(=O)c(C(=O)O)cn1c23 (stereo not given) | – | -0.0487% [at 26.5 µM] (inactive)
3 | O=C(O)CCc1ccccc1 | – | -0.16% (inactive)
4 | CC1COC(=O)O1 (stereo not given) | inactive | –
5 | O=C(O)Cn1cnnn1 | – | -0.0919% [at 26.5 µM] (inactive)
6 | CCC(=O)/C=C/C1C(C)=CCCC1(C)C (stereo not given) | inactive | –
7 | Cc1ccnc2c1NC(=O)c1cccnc1N2C1CC1 | inactive | –
8 | CC(=O)OCCOCCOCCOC(C)=O | inactive | –
9 | [Cl][In]([Cl])[Cl] | inactive | –
10 | CNCCC(Oc1ccc(C(F)(F)F)cc1)c1ccccc1 (stereo not given) | inactive | –
11 | c1cnc2cc3c(cc2n1)C1CNCC3C1 | – | -0.06% [at 26.5 µM] (inactive)
12 | CCN(CC)c1ccc2c(C)cc(=O)oc2c1 | inactive | –
13 | CC(C)C(=O)c1c(C(C)C)nn2ccccc12 | – | 0.136% [at 26.5 µM] (inactive)
14 | COc1ccc(CCN(C)CCCC(C#N)(c2ccc(OC)c(OC)c2)C(C)C)cc1OC (stereo not given) | inactive | –
15 | O=S(=O)(O)c1ccc2nc(-c3ccccc3)[nH]c2c1 | inactive | –
16 | Cc1cc(OCCOCC[N+](C)(C)Cc2ccccc2)ccc1C(C)(C)CC(C)(C)C | – | 8.08% [at 26.5 µM] (inactive)
17 | O=C(OCc1ccccc1)c1ccc(O)cc1 | inactive | –
18 | Nc1nc(=S)c2[nH]cnc2[nH]1 | inactive | –
19 | CC(=O)Nc1ccc(C(=O)CCl)cc1 | inactive | –
20 | Nc1ccc(O)cc1 | inactive | –

Row | Structure (SMILES) | Potency | activation
21 | CCN1CCCC1CNC(=O)c1cc(S(=O)(=O)CC)c(N)cc1OC (stereo not given) | – | 0.023% [at 26.5 µM] (inactive)
22 | CC[C@]1(O)C[C@@H]2CN(CCc3c([nH]c4ccccc34)[C@@](C(=O)OC)(c3cc4c(cc3OC)N(C)[C@H]3[C@@](O)(C(=O)OC)[C@H](OC(C)=O)[C@]5(CC)C=CCN6CC[C@]43[C@@H]65)C2)C1 | inactive | –
23 | CC1=CC(=O)c2ccccc2C1=O | inactive | –
24 | O=C1NCC2(CCN(CCc3ccccc3)CC2)O1 | – | 0.119% [at 26.5 µM] (inactive)
25 | NCCCCCC(=O)O | – | 0.363% [at 26.5 µM] (inactive)
26 | CCCNC(C)C(=O)Nc1ccccc1C (stereo not given) | – | -0.0942% [at 26.5 µM] (inactive)
27 | CCCCCC(=O)O[C@]1(C(C)=O)CC[C@H]2[C@@H]3CCC4=CC(=O)CC[C@]4(C)[C@H]3CC[C@@]21C | inactive | –
28 | CCCCCCCCCCCC[N+](C)(C)C | inactive | –
29 | CCCCOCCOC(=O)c1ccccc1C(=O)OCCOCCCC | inactive | –
30 | OCCOCCN1CCN(C(c2ccccc2)c2ccc(Cl)cc2)CC1 (stereo not given) | inactive | –
31 | CC[C@@H](N)CO | – | 0.0502% (inactive)
32 | CC(C)(C)c1ccccc1 | – | -0.0305% (inactive)
33 | Cc1cc(C(C)(C)C)c(O)c(C(C)(C)C)c1 | inactive | –
34 | Cc1c2oc3c(C)ccc(C(=O)N[C@@H]4C(=O)N[C@H](C(C)C)C(=O)N5CCC[C@H]5C(=O)N(C)CC(=O)N(C)[C@@H](C(C)C)C(=O)O[C@@H]4C)c3nc-2c(C(=O)N[C@@H]2C(=O)N[C@H](C(C)C)C(=O)N3CCC[C@H]3C(=O)N(C)CC(=O)N(C)[C@@H](C(C)C)C(=O)O[C@@H]2C)c(N)c1=O (I: T[dV]P[Sar][NMeV] / II: T[dV]P[Sar][NMeV]; ester I:1-I:C, II:1-II:C; linker I:N-II:N via Actinocin(9to1)) | inactive | –
35 | O=Cc1ccc(Cl)cc1 | – | 0.0109% (inactive)
36 | CC(=O)CC(C)=O | – | 0.244% (inactive)
37 | Nc1nc2ccccc2[nH]1 | inactive | –
38 | NC(=Nc1ccccc1)Nc1ccccc1 | 7.76 µM (active) and 15.1 µM (active) | –
39 | CCOC(=O)C(C)C(C)=O (stereo not given) | – | -0.306% (inactive)
40 | O=C(O)c1cccc(C(=O)O)c1 | inactive | –
